Laboratory results as given in PubChem BioAssay.
Where “and” joins values, the source holds several entries; their conditions need not be identical. Equal entries are not always repeated. Results filed as inconclusive are left out. Calls of active or inactive are those of the source.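 The calls were made as follows, unless noted: active = normalized viability below 100% at a tested concentration; inactive = the rest.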

Experiments:
[1] = stimulators of nuclear beta-catenin in C2C12, primary screen, imaging, WNT3A-conditioned medium, mouse C2C12, NPC library (AID 1117326; in the data active = nuclear beta-catenin stimulation mostly above about 4.2%, no sharp cut-off; inactive = mostly below about 10%); details: stronger effect = higher value
[2] = stimulators of insulin release from INS-1E, primary screen, cell-based, 5 mM glucose, NPC library (AID 1117329;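 active = compound raises insulin release from rat beta cells at 5 mM glucose, no numeric limit stated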); details: rat INS-1E insulin secretion, at 10 µM, stronger effect = higher value
[3] = growth inhibition of GSK3B-pretreated HCT116 cells – cell-based, CellTiter-Glo, 0.2 to 20 µM (AID 1117336;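 active = compounds lowering colon cancer cell viability after pretreatment blocking the GSK3B kinase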); details: HCT116 viability after GSK3B inhibitor, at 20 µM, stronger effect = higher value
[4] = inhibition of endothelial tube formation, primary screen, imaging, VEGF stimulated, CD31 staining, tube area, NPC library (AID 1117340;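 active = compound that reduces growth-factor-driven endothelial tube area in a mixed cell culture, no cutoff stated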); details: VEGF-stimulated ADSC/ECFC co-culture, at 10 µM, stronger effect = higher value
[5] = glucagon-like peptide 1 release enhancers, primary assay, NCI-H716 cell line, NPC library (AID 1117341;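 active = compound raises GLP1 secretion from the human gut endocrine cells, with no numeric limit stated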); details: NCI-H716 cells, at 10 µM, stronger effect = higher value
[6] = HCT116 colon cancer cell growth inhibition, primary screen, CellTiter-Glo luminescence, NPC library (AID 1117342;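 active = compounds that lower survival of HCT116 colon cancer cells in the luminescence readout, no numeric limit stated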); details: at 20 µM (top of the series)
[7] = CellTiter-Glo luminescent readout of SW480 viability loss, NPC library primary (AID 1117343;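 active = compounds that lower viability of the colon cancer cells in the luminescence readout, with no numeric limit stated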); details: CellTiter-Glo luminescence; at 20 µM (top of the series) unless noted
[8] = decreased DLD-1 cellular survival, CellTiter-Glo luminescent readout, NPC compound collection, primary HTS (AID 1117346;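 active = compounds that lower survival of DLD-1 colon cancer cells in the luminescence readout, no cutoff given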); details: DLD-1 viability, CellTiter-Glo luminescence; at 20 µM (top of the series)
[9] = test system: Aerobactin synthetase IucA (Klebsiella pneumoniae); experiment: IucA aerobactin synthetase inhibitors, biochemical, Tocris library, absorbance (AID 1345561; call rule not given here;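 also: 100% = enzyme without compound and 0% = no enzyme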); details: purified IucA enzyme assay, absorbance (OD) read-out; stronger effect = lower value;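 tested at 8 µM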
[10] = growth inhibition of DIPG glioma cells, dose response, cell-based, SU-DIPG-XVII, MIPE5.0, CellTiter-Glo, qHTS (AID 1347060; cut-off not given, nearly all actives have AC50 up to about 26 µM;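 as to AC50: cells exposed to compound for 48 hours before viability readout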); details: SU-DIPG-XVII viability, CellTiter-Glo ATP luminescence
[11] = growth inhibition of DIPG glioma cells, dose response, cell-based, SU-DIPG-XIII, MIPE4.0, CellTiter-Glo, qHTS (AID 1347061; cut-off not given, nearly all actives have AC50 up to about 37 µM;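 also: cells exposed to compound for 48 hours before readout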); details: SU-DIPG-XIII viability, CellTiter-Glo ATP luminescence
[12] = SU-DIPG-VI glioma cell viability, MIPE4.0 library, CellTiter-Glo luminescence, qHTS (AID 1347066; cut-off not given, nearly all actives have AC50 up to about 30 µM;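 also: cells exposed to compound for 48 hours before readout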); details: CellTiter-Glo ATP luminescence
[13] = SU-DIPG-XXV glioma cell viability, MIPE5.0 library, qHTS (AID 1347068; cut-off not given, nearly all actives have IC50 up to about 30 µM)
[14] = sensitizers of A549 cells to miR-34 induction, primary screen, imaging, A549 dox-inducible miR-34, nuclei and caspase counts (AID 1347080;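 active = compounds whose cell count with miR-34 switched on is under 0.7 times the count with it off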); details: A549 miR-34 inducible, Hoechst nuclei count, 48 h
[15] = ovarian cancer cell viability with rucaparib, profiling panel, oncology-focused library, rucaparib conditional (AID 1508598); details: patient-derived ovarian cancer cells, CellTiter-Glo viability, 144 h, stronger effect = lower value
[16] = viability rescue of complex I mutant cybrids, primary screen, cell-based, galactose medium, ATP luminescence (AID 1645843;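 active = z-score of at least 1.8 in each of two replicates, scored against plate mean and spread of sample wells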;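 also: positive z means more ATP and so rescue of galactose-driven cybrid death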); details: complex I mutant cybrid cells, 72 h, stronger effect = higher value
[17] = differential killing of epithelial or mesenchymal cells, primary screen, imaging, PC-3E GFP, TEM4-18 mCherry, co-culture (AID 1345086;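 active = compounds killing one labelled cell type while sparing the other, by normalised counts and ratio limits, not self-fluorescent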;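 as to all read-outs here: cells exposed to compound for 72 h before imaging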;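 as to red/green cell ratio (normalised): normalised mesenchymal count divided by normalised epithelial count so high means epithelial killing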); details: imaging cell counts, at 1 µM; for red/green cell ratio (normalised): actives lie on both sides, counts scaled to control wells, 1 = unselective
[18] = biological target: NAD(+) hydrolase SARM1 (Homo sapiens) (UniProt Q6SZW1); experiment: SARM1 TIR NADase inhibitors, cell lysate, NAD-Glo luminescence (AID 1508614;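 active = compound whose remaining NAD level is above about 45 nM, limit read from the data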;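 also: higher remaining NAD means stronger inhibition of SARM1 NADase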); details: SAM-TIR HEK293T lysate NADase, at 1 µM, stronger effect = higher value
[19] = liver-stage malaria parasite growth inhibition, primary screen, cell-based, HepG2, luciferase luminescence, HepG2 viability (AID 624349; in the data active = parasite load remaining mostly below about 12%, no sharp cut-off; inactive = mostly above about 10%;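 also: 100% = mean of DMSO negative control wells on the same plate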); details: P. berghei liver stage in HepG2, luciferase luminescence, concentration not given here; parasite load remaining: stronger effect = lower value; viability: measured here: HepG2 viability without parasites
[20] = survival rescue of mitochondrial mutant cells in low glucose, primary screen, MELAS cybrids, Rieske KO mouse fibroblasts, CellTiter-Glo (AID 1508586;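 active = mean z-score across replicates of 1.96 or higher in either the MELAS or the Rieske mutant cell line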;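 also: z relative to plate mean and SD of compound and empty wells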)
[21] = measured here: epithelial PC-3E GFP cell survival
[22] = measured here: mesenchymal TEM4-18 mCherry cell survival

Sequence of NAD(+) hydrolase SARM1 (Homo sapiens) (Q6SZW1 whole entry, looked up): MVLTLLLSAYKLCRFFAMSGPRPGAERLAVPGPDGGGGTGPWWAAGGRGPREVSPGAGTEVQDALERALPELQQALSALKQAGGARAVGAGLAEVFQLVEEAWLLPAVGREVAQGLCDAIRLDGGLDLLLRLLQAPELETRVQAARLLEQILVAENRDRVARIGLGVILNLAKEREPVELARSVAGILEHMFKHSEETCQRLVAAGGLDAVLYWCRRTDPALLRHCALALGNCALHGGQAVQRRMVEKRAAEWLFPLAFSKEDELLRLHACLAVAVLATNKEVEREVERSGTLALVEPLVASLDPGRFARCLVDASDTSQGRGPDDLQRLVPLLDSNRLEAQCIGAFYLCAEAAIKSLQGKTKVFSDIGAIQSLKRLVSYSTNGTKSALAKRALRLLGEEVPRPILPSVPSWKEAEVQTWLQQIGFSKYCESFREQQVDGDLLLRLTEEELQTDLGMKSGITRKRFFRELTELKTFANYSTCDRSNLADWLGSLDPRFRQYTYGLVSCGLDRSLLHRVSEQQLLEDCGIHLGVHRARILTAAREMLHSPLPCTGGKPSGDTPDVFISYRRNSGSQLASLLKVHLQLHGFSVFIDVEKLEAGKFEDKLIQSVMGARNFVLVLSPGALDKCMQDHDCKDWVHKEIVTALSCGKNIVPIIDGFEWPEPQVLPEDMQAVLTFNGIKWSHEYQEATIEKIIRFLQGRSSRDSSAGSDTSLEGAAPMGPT

Nc1ncn([C@H]2C[C@H](O)[C@@H](CO)O2)c(=O)n1
inactive: nuclear beta-catenin stimulation ([1]; at 10 µM) 7.2% | insulin secretion stimulation [2] -1.2% | viability decrease [3] 33.4% | GLP1 secretion stimulation [5] 1.6% | inhibition of viability [6] 31.2% | viability decrease (inhibition) [8] 18.9% | remaining activity [9] 97% | outcome [10] | outcome [11] | outcome [12] | outcome [13] | fold change ([14]; stronger effect = lower value, cell number ratio, induced over uninduced) 0.823 | viability ([15]; at 0.000305 µM, OCI-C5x cells, with rucaparib 10 µM, 100% = cells with rucaparib alone) 122% | viability ([15]; at 0.000305 µM, OCI-C5x cells, without rucaparib) 112% | viability ([15]; at 0.000305 µM, OCI-P5x cells, with rucaparib 20 µM, 100% = cells with rucaparib alone) 104% | viability ([15]; at 0.000305 µM, OCI-P5x cells, without rucaparib) 112% | viability ([15]; at 0.00122 µM, OCI-C5x cells, with rucaparib 10 µM, 100% = cells with rucaparib alone) 111% | viability ([15]; at 0.00122 µM, OCI-C5x cells, without rucaparib) 107% | viability ([15]; at 0.00122 µM, OCI-P5x cells, with rucaparib 20 µM, 100% = cells with rucaparib alone) 111% | viability ([15]; at 0.00122 µM, OCI-P5x cells, without rucaparib) 103% | viability ([15]; at 0.00488 µM, OCI-C5x cells, with rucaparib 10 µM, 100% = cells with rucaparib alone) 113% | viability ([15]; at 0.00488 µM, OCI-C5x cells, without rucaparib) 112% | viability ([15]; at 0.0195 µM, OCI-C5x cells, with rucaparib 10 µM, 100% = cells with rucaparib alone) 103% | viability ([15]; at 0.0195 µM, OCI-C5x cells, without rucaparib) 108% | viability ([15]; at 0.0781 µM, OCI-C5x cells, with rucaparib 10 µM, 100% = cells with rucaparib alone) 101% | viability ([15]; at 0.0781 µM, OCI-C5x cells, without rucaparib) 107% | z-score [16] 0.69
4.5%: nuclear beta-catenin stimulation ([1]; stimulation, at 2 µM)
8200: cell count ([14]; measured here: total cells with miR-34 induction, stronger effect = lower value)
9960: cell count ([14]; measured here: total cells without miR-34 induction)
active: tube area decrease [4] 58.1% | viability decrease (inhibition) [7] 53.8% | viability ([15]; at 0.00488 µM, OCI-P5x cells, with rucaparib 20 µM, 100% = cells with rucaparib alone) 99.8% | viability ([15]; at 0.00488 µM, OCI-P5x cells, without rucaparib) 95.8% | viability ([15]; at 0.0195 µM, OCI-P5x cells, with rucaparib 20 µM, 100% = cells with rucaparib alone) 82.8% | viability ([15]; at 0.0195 µM, OCI-P5x cells, without rucaparib) 95.2% | viability ([15]; at 0.0781 µM, OCI-P5x cells, with rucaparib 20 µM, 100% = cells with rucaparib alone) 96.6% | viability ([15]; at 0.0781 µM, OCI-P5x cells, without rucaparib) 88.3% | viability ([15]; at 0.313 µM, OCI-C5x cells, with rucaparib 10 µM, 100% = cells with rucaparib alone) 85.8% | viability ([15]; at 0.313 µM, OCI-C5x cells, without rucaparib) 88.1% | viability ([15]; at 0.313 µM, OCI-P5x cells, with rucaparib 20 µM, 100% = cells with rucaparib alone) 84.8% | viability ([15]; at 0.313 µM, OCI-P5x cells, without rucaparib) 68.4% | viability ([15]; at 1.25 µM, OCI-C5x cells, with rucaparib 10 µM, 100% = cells with rucaparib alone) 80.4% | viability ([15]; at 1.25 µM, OCI-C5x cells, without rucaparib) 80% | viability ([15]; at 1.25 µM, OCI-P5x cells, with rucaparib 20 µM, 100% = cells with rucaparib alone) 68.8% | viability ([15]; at 1.25 µM, OCI-P5x cells, without rucaparib) 61.9% | viability ([15]; at 5 µM, OCI-C5x cells, with rucaparib 10 µM, 100% = cells with rucaparib alone) 49.1% | viability ([15]; at 5 µM, OCI-C5x cells, without rucaparib) 63.2% | viability ([15]; at 5 µM, OCI-P5x cells, with rucaparib 20 µM, 100% = cells with rucaparib alone) 57.9% | viability ([15]; at 5 µM, OCI-P5x cells, without rucaparib) 46.9%
1.99: fold change ([14]; measured here: relative caspase fold change +Dox/-Dox)

CNCc1ccccc1
1.18: normalised cell number [17, 21]
1.06: normalised cell number [17, 22]
inactive: nuclear beta-catenin stimulation ([1]; at 10 µM) -1.9% | insulin secretion stimulation [2] -0.1% | viability decrease [3] -25.9% | tube area decrease [4] -5.5% | GLP1 secretion stimulation [5] -3.4% | inhibition of viability [6] -14.3% | viability decrease (inhibition) [7] -24.6% | viability decrease (inhibition) [8] -15.4% | red/green cell ratio (normalised) [17] 0.9
0.6%: nuclear beta-catenin stimulation ([1]; stimulation, at 2 µM)

CC1(C)[C@@H]2CC[C@@]1(C)C(=O)C2
1.05: normalised cell number [17, 22]
inactive: nuclear beta-catenin stimulation ([1]; at 10 µM) 0.2% | insulin secretion stimulation [2] 2.4% | viability decrease [3] 2.6% | tube area decrease [4] -4.3% | GLP1 secretion stimulation [5] -0.1% | inhibition of viability [6] 10.9% | viability decrease (inhibition) [7] 2.9% | viability decrease (inhibition) [8] 15.5% | red/green cell ratio (normalised) [17] 0.84 | remaining NAD [18] 10 nM
1.25: normalised cell number [17, 21]
0.6%: nuclear beta-catenin stimulation ([1]; stimulation, at 2 µM)

CC1=C(/C=C/C(C)=C/C=C/C(C)=C/C(=O)Nc2ccc(O)cc2)C(C)(C)CCC1
inactive: parasite load remaining [19] 39.4% | nuclear beta-catenin stimulation ([1]; at 10 µM) 21.3% | insulin secretion stimulation [2] 2.3% | GLP1 secretion stimulation [5] 2.4% | remaining activity [9] 97.3% | outcome [13] | z-score ([20]; MELAS cybrid survival, CellTiter-Glo 48 h, stronger effect = higher value) 0.416 | z-score [16] -0.95 and -0.72 and -2.12
39.9%: nuclear beta-catenin stimulation ([1]; stimulation, at 2 µM)
108%: viability [19]
0.408: z-score ([20]; Rieske KO mouse fibroblast survival, CellTiter-Glo 72 h)
active: viability decrease [3] 98.8% | tube area decrease [4] 110% | inhibition of viability [6] 90.4% | viability decrease (inhibition) [7] 118% | viability decrease (inhibition) [8] 94.3% | AC50 [10] 20.9 µM | AC50 [11] 34 µM | AC50 [12] 9.59 µM
